In PubChem BioAssay (NCATS):
Values without a mark were called inactive. Results filed as inconclusive are left out. Calls of active or inactive are those of the source. Unless noted, the call rests on the fitted dose curve; in most records, active means well fitted curve in either direction with a large enough effect (not every such curve was filed as active); inconclusive means small, poorly fitted or top-dose-only effect, or another doubt; inactive means flat fitted curve, though single readings scatter.

Legend:
[1] = target: Lysosomal acid glucosylceramidase (Homo sapiens) (UniProt P04062); assay: Glucocerebrosidase-p2 (AID 348; in the data active means potency below about 10 µM; further: potency means the concentration at half of the fitted maximal effect); conditions: purified GBA, blue fluorogenic substrate, 40 min
Chain of Lysosomal acid glucosylceramidase (Homo sapiens) (P04062 whole entry, looked up): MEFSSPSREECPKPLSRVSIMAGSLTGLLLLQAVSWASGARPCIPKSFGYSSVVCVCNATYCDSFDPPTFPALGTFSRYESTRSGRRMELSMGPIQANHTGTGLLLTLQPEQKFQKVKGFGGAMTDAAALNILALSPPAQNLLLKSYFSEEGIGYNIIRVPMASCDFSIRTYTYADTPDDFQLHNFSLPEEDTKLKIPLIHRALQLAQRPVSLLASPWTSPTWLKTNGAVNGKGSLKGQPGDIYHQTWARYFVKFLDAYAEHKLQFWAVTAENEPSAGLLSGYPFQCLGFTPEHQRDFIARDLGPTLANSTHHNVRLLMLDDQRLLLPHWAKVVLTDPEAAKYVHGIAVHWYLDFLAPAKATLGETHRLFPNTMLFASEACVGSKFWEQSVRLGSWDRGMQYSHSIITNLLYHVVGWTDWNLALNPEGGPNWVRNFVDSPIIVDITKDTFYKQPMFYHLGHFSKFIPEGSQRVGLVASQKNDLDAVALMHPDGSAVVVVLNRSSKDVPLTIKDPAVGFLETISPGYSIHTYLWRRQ
Procedure, shortened: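 Compounds titrated from 0.6 nM upwards against 0.2 nM enzyme in pH 5.9 citric acid/KH2PO4, taurocholate, tween-20; blue fluorogenic substrate 80 uM, 40 min room temperature, stopped and read Ex 365/Em 440 for AC50.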

[2] = AP1 Signaling Pathway (AID 357); conditions: ME-180 AP-1-bla reporter, EGF-induced, beta-lactamase ratio, 5 h; at 7.69 µM (top of the series) unless noted;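 further: ME-180 reporter cells stimulated with EGF at its EC50 level; on the % scale 0 is the no-effect control and ±100 the full control effect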
Procedure, shortened: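 Beta-lactamase reporter under AP-1 response element, ME-180 background. Stimulus: EC50 EGF. Compound exposure 5 h, 37 °C. Detection: CCF4, 2.5 h RT, 460/530 nm. Values: AC50 from titration.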

[3] = target: Cytochrome P450 1A2 (Homo sapiens) (UniProt P05177); assay: p450-cyp1a2 (AID 410; calls by dose curve; further: potency means the concentration at half of the fitted maximal effect;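 on activity change, negative = inhibition: -100% = full effect of reference inhibitor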); conditions: recombinant CYP1A2, luciferin-ME demethylation, luminescence; series mostly up to 11.4 µM
Chain of Cytochrome P450 1A2 (Homo sapiens) (P05177 whole entry, looked up): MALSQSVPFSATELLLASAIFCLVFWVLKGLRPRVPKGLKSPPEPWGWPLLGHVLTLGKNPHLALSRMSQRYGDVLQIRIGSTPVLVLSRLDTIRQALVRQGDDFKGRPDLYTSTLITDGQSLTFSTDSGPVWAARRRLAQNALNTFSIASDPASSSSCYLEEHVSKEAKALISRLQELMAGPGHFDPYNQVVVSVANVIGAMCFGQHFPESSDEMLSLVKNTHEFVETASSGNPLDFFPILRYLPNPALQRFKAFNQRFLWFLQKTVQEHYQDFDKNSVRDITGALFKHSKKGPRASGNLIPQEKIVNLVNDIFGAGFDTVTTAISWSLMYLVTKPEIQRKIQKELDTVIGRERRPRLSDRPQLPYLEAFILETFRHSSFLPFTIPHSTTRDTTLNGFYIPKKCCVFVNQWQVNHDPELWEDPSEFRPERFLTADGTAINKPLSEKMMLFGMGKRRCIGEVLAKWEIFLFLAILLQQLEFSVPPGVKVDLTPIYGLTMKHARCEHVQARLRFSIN
Procedure, shortened: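 Inhibition was calculated relative to 57 uM furafylline (full inhibition). The reaction used human CYP1A2 at 20nM with Luciferin-ME at its Km, 100uM, driven by an NADPH-regenerating system for 60 min at room temperature.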

[4] = Stat Signaling Pathway (AID 446); conditions: ME-180 SIE beta-lactamase reporter, IL-6 stimulated, 5 h; at 7.69 µM (top of the series) unless noted;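 further: ME-180 cervical cancer cells given 40 pM IL-6 alongside compound; SIE-controlled beta-lactamase reporter measured as 460/530 nm FRET emission ratio; on the % scale 0 is the no-effect control and ±100 the full control effect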
Procedure, shortened: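 ME-180 SIE-bla cells; overnight plating; cpd + IL-6 40 pM, 5 h, 37 C; LiveBLAzer 2.5 h RT; 460/530 nm emission ratio. Normalized to 300 pM IL-6 and 125 nM JAK inhibitor controls.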

[5] = target: Glucocorticoid receptor (Homo sapiens) (UniProt P04150); assay: GR-GFP Redistribution (AID 450;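 active means compounds whose dose series gives a full or clear partial fitted curve of increased nuclear translocation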; further: potency means the concentration at half of the fitted maximal effect); conditions: U2OS GR-GFP nuclear translocation, laser cytometry, 2 h
Chain of Glucocorticoid receptor (Homo sapiens) (P04150 whole entry, looked up, the tested form may be a part): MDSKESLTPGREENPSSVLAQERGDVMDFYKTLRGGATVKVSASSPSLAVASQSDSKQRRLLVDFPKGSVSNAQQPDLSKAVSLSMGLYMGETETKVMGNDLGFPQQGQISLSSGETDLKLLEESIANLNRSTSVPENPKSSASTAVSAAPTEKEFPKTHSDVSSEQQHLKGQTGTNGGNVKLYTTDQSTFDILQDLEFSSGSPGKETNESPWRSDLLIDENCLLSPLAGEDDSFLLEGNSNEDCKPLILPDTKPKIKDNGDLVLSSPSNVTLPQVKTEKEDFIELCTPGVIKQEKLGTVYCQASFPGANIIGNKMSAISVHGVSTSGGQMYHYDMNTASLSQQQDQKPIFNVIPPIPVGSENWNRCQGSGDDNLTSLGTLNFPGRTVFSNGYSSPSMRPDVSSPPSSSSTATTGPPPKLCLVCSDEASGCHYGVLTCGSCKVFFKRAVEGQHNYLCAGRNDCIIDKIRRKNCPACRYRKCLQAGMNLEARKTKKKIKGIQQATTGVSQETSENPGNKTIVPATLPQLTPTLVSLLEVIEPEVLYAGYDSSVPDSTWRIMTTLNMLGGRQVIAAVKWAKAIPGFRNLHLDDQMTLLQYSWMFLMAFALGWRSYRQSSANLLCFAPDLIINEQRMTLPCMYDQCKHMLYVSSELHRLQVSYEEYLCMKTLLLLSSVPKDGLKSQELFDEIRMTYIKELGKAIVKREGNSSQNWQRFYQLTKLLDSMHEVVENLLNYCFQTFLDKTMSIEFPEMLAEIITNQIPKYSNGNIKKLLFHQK

[6] = target: Glucocorticoid receptor (Homo sapiens) (UniProt P04150); assay: GR-EFC Redistribution (AID 451; calls by dose curve; further: potency means the concentration at half of the fitted maximal effect); conditions: CHO-K1 GR-EFC translocation, beta-gal luminescence, 2 h
Procedure, shortened: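 CHO-K1 cells stably expressing nuclear-localized β-gal enzyme acceptor and GR fused C-terminally to the enzyme donor fragment; ligand-driven nuclear translocation restores β-gal by complementation. Compounds titrated up to 46 uM final, 2 h at 37 °C; luminescence read.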

[7] = target: Mitogen-activated protein kinase 10 (Mus musculus) (UniProt Q61831); assay: JNK3 AlphaScreen Assay (AID 530); conditions: JNK3 lysate, c-Jun phosphorylation; series mostly up to 11.4 µM;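 further: kinase came from lysate of stimulated human HepG2 cells; signal reports phosphorylation of biotinylated GST-cJun 1-79 at Ser73 with 10 µM ATP; on the % scale 0 is the no-effect control and ±100 the full control effect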
Procedure, shortened: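 JNK3 came from HepG2 lysates pre-activated with IL-1beta and TNF-alpha and phosphorylated biotinylated GST-cJun (1-79) at 10 uM ATP, pH 7.6, room temperature. Compounds were titrated. AlphaScreen signal used anti-phospho-cJun (Ser73) antibody.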

[8] = target: Cytochrome P450 3A4 (Homo sapiens) (UniProt P08684); assay: qHTS Assay for Activators of Cytochrome P450 3A4 (AID 885; active means well fitted curve in the direction sought with a large enough effect; an effect the other way counts as inactive or inconclusive; further: nearly all actives have a fitted effect of over 65% in size); conditions: recombinant CYP3A4, Luciferin-PPXE luminescence, 60 min; series mostly up to 11.4 µM
Chain of Cytochrome P450 3A4 (Homo sapiens) (P08684 whole entry, looked up): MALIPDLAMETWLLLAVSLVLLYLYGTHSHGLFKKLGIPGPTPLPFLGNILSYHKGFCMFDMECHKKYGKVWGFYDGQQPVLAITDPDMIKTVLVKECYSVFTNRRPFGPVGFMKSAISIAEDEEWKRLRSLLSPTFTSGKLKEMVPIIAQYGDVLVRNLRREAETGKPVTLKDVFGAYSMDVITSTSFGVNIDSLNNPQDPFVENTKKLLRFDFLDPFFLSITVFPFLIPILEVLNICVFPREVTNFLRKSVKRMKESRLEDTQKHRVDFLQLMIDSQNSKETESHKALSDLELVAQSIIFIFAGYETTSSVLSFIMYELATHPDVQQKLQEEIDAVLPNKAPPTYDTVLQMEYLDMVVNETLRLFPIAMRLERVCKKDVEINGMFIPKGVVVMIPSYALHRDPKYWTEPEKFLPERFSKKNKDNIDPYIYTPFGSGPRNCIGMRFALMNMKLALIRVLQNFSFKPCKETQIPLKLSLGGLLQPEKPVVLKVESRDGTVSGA
Procedure, shortened: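 20nM CYP3A4 + 25uM Luciferin-PPXE (=KM), 200mM KPO4; cpd 10 min RT; NADPH regen, 60 min RT; stop w/ detection buffer, 20 min; luminescence. Normalized to 57 uM ketoconazole.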

[9] = target: 3',5'-cyclic-AMP phosphodiesterase 4B (Homo sapiens) (UniProt Q07343); assay: qHTS Assay for Inhibitors of PDE-IV (AID 607; active means well fitted activation curve with a large enough effect in the main read-out, with a control signal flat, not every such curve was filed as active; further: % of control where 0% means no effect); conditions: HEK293 ACTOne CNG channel cells, membrane potential fluorescence; series mostly up to 22.9 µM
Chain of 3',5'-cyclic-AMP phosphodiesterase 4B (Homo sapiens) (Q07343 whole entry, looked up): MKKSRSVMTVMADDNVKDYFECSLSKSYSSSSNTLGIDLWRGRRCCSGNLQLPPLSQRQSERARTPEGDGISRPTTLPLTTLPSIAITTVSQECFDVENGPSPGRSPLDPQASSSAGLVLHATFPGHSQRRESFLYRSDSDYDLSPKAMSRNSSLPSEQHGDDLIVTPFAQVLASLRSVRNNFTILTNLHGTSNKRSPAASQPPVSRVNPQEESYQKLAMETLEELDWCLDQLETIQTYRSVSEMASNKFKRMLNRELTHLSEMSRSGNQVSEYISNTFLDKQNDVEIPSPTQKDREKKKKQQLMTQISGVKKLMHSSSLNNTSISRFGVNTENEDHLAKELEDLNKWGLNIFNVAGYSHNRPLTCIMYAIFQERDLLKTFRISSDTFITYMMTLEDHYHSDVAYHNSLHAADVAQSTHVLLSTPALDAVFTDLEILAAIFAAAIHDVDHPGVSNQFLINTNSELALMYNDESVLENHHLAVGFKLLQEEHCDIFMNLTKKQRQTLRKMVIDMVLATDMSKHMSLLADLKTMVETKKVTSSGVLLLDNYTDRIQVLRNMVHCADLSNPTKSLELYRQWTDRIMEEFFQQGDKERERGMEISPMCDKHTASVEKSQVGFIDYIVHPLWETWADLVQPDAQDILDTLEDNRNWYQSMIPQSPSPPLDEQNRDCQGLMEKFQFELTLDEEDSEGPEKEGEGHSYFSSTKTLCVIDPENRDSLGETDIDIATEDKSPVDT
Procedure, shortened: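 ACTOne HEK293 cells carry a modified cAMP-gated CNG channel and express endogenous PDE4; plated 1000 cells/well, compounds up to 22.9 uM final. Membrane-potential dye fluorescence (ex 535/em 590) was read; parental cells received 10 uM forskolin + 100 uM RO 20-1724.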

[10] = target: Cytochrome P450 2D6 (Homo sapiens) (UniProt P10635); assay: qHTS Assay for Inhibitors and Substrates of Cytochrome P450 2D6 (AID 891; active means well fitted curve in the direction sought with a large enough effect; an effect the other way counts as inactive or inconclusive; further: potency means the concentration at half of the fitted maximal effect; nearly all actives have a fitted effect of over 60% in size); conditions: recombinant CYP2D6, luciferin-ME EGE luminescence; series mostly up to 11.4 µM
Chain of Cytochrome P450 2D6 (Homo sapiens) (P10635 whole entry, looked up): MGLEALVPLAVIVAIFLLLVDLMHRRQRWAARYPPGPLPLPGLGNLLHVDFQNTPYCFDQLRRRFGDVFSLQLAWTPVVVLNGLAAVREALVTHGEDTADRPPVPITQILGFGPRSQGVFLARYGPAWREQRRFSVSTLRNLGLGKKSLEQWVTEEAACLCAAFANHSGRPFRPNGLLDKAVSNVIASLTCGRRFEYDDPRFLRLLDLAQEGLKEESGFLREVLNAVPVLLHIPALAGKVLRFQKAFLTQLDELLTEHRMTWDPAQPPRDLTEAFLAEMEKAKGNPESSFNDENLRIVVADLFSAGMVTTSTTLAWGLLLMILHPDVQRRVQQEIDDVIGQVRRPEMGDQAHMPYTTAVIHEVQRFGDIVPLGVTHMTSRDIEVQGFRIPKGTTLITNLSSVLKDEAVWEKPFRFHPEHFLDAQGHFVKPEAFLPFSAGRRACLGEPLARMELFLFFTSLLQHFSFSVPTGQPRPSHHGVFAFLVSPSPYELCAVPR
Procedure, shortened: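 Human CYP2D6 (5 nM) with 30 uM Luciferin-ME EGE (at Km) in 100 mM KPO4, compound preincubated 10 min, then NADPH regeneration system for 60 min at room temperature. Luciferin read by luminescence; normalized to 1.43 uM quinidine.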

[11] = target: Cytochrome P450 2C19 (Homo sapiens) (UniProt P33261); assay: qHTS Assay for Inhibitors and Substrates of Cytochrome P450 2C19 (AID 899; active means well fitted curve in the direction sought with a large enough effect; an effect the other way counts as inactive or inconclusive; further: nearly all actives have a fitted effect of over 60% in size; further: potency means the concentration at half of the fitted maximal effect; on activity, negative = inhibition: on the % scale 0 is the no-effect control and ±100 the full control effect); conditions: recombinant CYP2C19, luciferin-H EGE luminescence; series mostly up to 11.4 µM
Chain of Cytochrome P450 2C19 (Homo sapiens) (P33261 whole entry, looked up): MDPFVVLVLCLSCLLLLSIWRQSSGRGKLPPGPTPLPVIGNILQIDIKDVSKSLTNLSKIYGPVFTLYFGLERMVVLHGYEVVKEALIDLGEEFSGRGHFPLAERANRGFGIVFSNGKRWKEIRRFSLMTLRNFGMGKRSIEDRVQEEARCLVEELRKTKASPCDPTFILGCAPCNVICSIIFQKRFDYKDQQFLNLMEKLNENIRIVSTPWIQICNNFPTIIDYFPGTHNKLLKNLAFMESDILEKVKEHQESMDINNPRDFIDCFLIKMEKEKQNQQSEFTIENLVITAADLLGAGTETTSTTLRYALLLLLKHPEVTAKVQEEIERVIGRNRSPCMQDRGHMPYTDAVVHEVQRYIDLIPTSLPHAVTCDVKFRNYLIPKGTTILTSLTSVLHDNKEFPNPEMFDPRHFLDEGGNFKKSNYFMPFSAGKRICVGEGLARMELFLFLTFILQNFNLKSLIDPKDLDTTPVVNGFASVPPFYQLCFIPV
Procedure, shortened: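 NADPH-dependent conversion of Luciferin-H EGE (10uM, at KM) by 5nM enzyme in 50mM KPO4, 60 min at 37C following 10 min compound preincubation. Stopped with luciferin detection buffer; luminescence read after 20 min.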

[12] = target: Cytochrome P450 3A4 (Homo sapiens) (UniProt P08684); assay: qHTS Assay for Inhibitors and Substrates of Cytochrome P450 3A4 (AID 884; active means well fitted curve in the direction sought with a large enough effect; an effect the other way counts as inactive or inconclusive; further: potency means the concentration at half of the fitted maximal effect; nearly all actives have a fitted effect of over 50% in size); conditions: recombinant CYP3A4, Luciferin-PPXE luminescence; series mostly up to 57.1 µM
Procedure, shortened: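 20 nM human CYP3A4 with 25 uM Luciferin-PPXE (at KM) in 200 mM KPO4, preincubated 10 min with compound; NADPH regeneration started a 60 min RT reaction. Luciferin detected by luminescence, normalized to 57 uM ketoconazole as full inhibition.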

[13] = qHTS Assay for Identification of Small Molecule Agonists for Hypoxia Response Element Signaling Pathway (AID 914; active means well fitted activation curve with a large enough effect in the signal ratio, with a control signal flat, not every such curve was filed as active; the % refers to the signal ratio; further: % of control where 0% means no effect); conditions: ME-180 (cervical carcinoma) HRE-bla reporter, beta-lactamase ratio, CoCl2, 17 h; activation: stronger effect = higher value
Procedure, shortened: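 HRE-bla ME-180 cells with beta-lactamase reporter under hypoxia response element, compounds with EC50 CoCl2 for 17 hours at 37 C. CCF4 substrate, 460nm/530nm emission ratio gave %Activity; AC50 from titration series.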

[14] = target: Cytochrome P450 2C9 (Homo sapiens) (UniProt P11712); assay: qHTS Assay for Inhibitors and Substrates of Cytochrome P450 2C9 (AID 883; active means well fitted curve in the direction sought with a large enough effect; an effect the other way counts as inactive or inconclusive; further: potency means the concentration at half of the fitted maximal effect; nearly all actives have a fitted effect of over 60% in size); conditions: recombinant CYP2C9, luciferin-H luminescence, 60 min; series mostly up to 11.4 µM
Chain of Cytochrome P450 2C9 (Homo sapiens) (P11712 whole entry, looked up): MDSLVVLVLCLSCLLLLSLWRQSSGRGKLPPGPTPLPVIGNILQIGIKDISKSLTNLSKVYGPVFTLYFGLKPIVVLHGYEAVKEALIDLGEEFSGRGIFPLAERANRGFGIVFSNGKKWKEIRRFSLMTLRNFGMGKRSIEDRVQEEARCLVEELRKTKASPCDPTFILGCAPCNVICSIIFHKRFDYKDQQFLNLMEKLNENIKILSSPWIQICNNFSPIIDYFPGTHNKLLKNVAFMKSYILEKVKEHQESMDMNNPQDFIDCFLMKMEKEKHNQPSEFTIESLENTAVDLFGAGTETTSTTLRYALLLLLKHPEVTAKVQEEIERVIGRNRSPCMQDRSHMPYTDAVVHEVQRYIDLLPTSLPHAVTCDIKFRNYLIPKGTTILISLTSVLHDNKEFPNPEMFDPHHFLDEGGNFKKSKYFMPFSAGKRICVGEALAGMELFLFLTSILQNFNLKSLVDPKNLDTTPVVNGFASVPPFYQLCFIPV
Procedure, shortened: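 A luminogenic readout tracked human CYP2C9 (10nM) converting deoxyluciferin (100uM, at KM) in 25mM KPO4 during 60 min at 37C with regenerated NADPH. Values normalized to 57uM sulphaphenazole as complete inhibition.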

For Cc1nc2cnc(Oc3ccccc3)nc2n(CCc2ccccc2)c1=O, the Potency [1] was > 11.4 µM, the activity change, negative = inhibition [2] was 17.9% and the Potency [3] was 3.16 µM (active). For the same compound, the activity, negative = inhibition [4] was -2.9%, the Potency [5] was > 9.22 µM and the Potency [6] was > 46 µM. The Potency [7] was “inactive” and the Potency [8] was “inactive”.

In the case of CN(Cc1cccc2ccccc12)Cc1cccc2ccccc12, the Potency [1] was > 11.4 µM, the activity change, negative = inhibition [2] was 6.28% and the Potency [3] was 3.16 µM (active). The activity, negative = inhibition [4] was -2.17%, the Potency [5] was > 46 µM and the Potency [6] was > 9.22 µM. The Potency [7] was “inactive”, the Potency [9] was “inactive” and the Potency [10] was 0.398 µM (active). For the same compound, the Potency [11] was 1.58 µM (active).

In the case of Clc1ccc2c(NC3CCC(N4CCCCC4)CC3)ccnc2c1 (stereo not given), the Potency [1] was > 11.4 µM, the activity change, negative = inhibition [2] was -12.3% and the activity change, negative = inhibition [3] was -15.7% [at 2.29 µM]. For the same compound, the activity, negative = inhibition [4] was 3.71%, the Potency [5] was > 46 µM and the Potency [6] was > 9.22 µM. The Potency [9] was “inactive” and the Potency [11] was “inactive”.

For N/N=C1/c2ccccc2N[C@H]1OC(=O)Nc1ccccc1, the Potency [1] was > 11.4 µM, the activity change, negative = inhibition [2] was -4.61% and the Potency [3] was 0.501 µM (active). The activity, negative = inhibition [4] was -9.98%, the Potency [5] was > 46 µM and the Potency [6] was > 9.22 µM. For the same compound, the Potency [7] was “inactive”, the Potency [9] was “inactive” and the Potency [10] was 3.16 µM (active).

For Clc1ccc2c(c1)N(CCCN1CCCC13CCCCC3)c1ccccc1S2, the Potency [1] was > 11.4 µM, the activity change, negative = inhibition [2] was 19% and the activity change, negative = inhibition [3] was -6.2% [at 2.29 µM]. For the same compound, the activity, negative = inhibition [4] was 11.1%, the Potency [5] was > 46 µM and the Potency [6] was > 9.22 µM. The Potency [7] was “inactive”, the Potency [9] was “inactive” and the Potency [10] was 0.0079 µM (active).

For COc1ncc2nc(CCc3ccccc3)c(=O)n(C)c2n1, the Potency [1] was > 11.4 µM, the activity change, negative = inhibition [2] was -29.7% and the Potency [3] was 5.01 µM (active). The activity, negative = inhibition [4] was -1.2%, the Potency [5] was > 9.22 µM and the Potency [7] was “inactive”. For the same compound, the Potency [9] was “inactive”.

For CC(C)(C)c1ccc(OCC(=O)O)c(Cl)c1, the Potency [1] was > 11.4 µM, the activity change, negative = inhibition [2] was -2.54% and the Potency [3] was “inactive”. For the same compound, the activity, negative = inhibition [4] was -5.16%, the Potency [5] was > 46 µM and the Potency [6] was > 9.22 µM. For the same compound, the Potency [7] was “inactive”, the Potency [9] was “inactive” and the Potency [11] was “inactive”.

For CC1CCN(CC(=O)N2c3ccccc3Sc3cc4ccccc4cc32)CC1, the Potency [1] was > 11.4 µM, the activity change, negative = inhibition [2] was 28.3% and the Potency [3] was 3.98 µM (active). The activity, negative = inhibition [4] was 9.28%, the Potency [5] was > 46 µM and the Potency [6] was > 9.22 µM. The Potency [7] was “inactive”, the Potency [12] was 3.98 µM (active) and the Potency [8] was “inactive”. The Potency [10] was 3.98 µM (active) and the Potency [11] was 3.16 µM (active).

For CC1(C)N=C(N)N=C(N)N1c1cccc(OCc2cccc([N+](=O)[O-])c2)c1, the Potency [1] was > 11.4 µM, the activity change, negative = inhibition [2] was -5.25% and the Potency [3] was 5.01 µM (active). For the same compound, the activity, negative = inhibition [4] was -5.32%, the Potency [5] was > 46 µM and the Potency [6] was > 9.22 µM. The Potency [7] was “inactive”, the Potency [9] was “inactive” and the Potency [11] was “inactive”. For the same compound, the activation [13] was 5.31%.

For COCCn1c(=O)c(-c2cccs2)nc2cnc(Oc3ccc(OC)cc3)nc21, the Potency [1] was > 11.4 µM, the activity change, negative = inhibition [2] was -1.43% and the Potency [3] was 2.51 µM (active). The activity, negative = inhibition [4] was 11.7%, the Potency [5] was > 9.22 µM and the Potency [6] was > 46 µM. The Potency [9] was “inactive”, the Potency [14] was 5.01 µM (active) and the Potency [8] was “inactive”.

With CN(C)S(=O)(=O)c1ccc(Nc2ccc(O)c3c2C(=O)c2c([N+](=O)[O-])ccc(O)c2C3=O)cc1 the Potency [1] was > 11.4 µM, the activity change, negative = inhibition [2] was -13.4% and the Potency [3] was 0.126 µM (active). The activity, negative = inhibition [4] was 23.6%, the Potency [5] was > 46 µM and the Potency [6] was > 9.22 µM. For the same compound, the Potency [9] was “inactive” and the Potency [8] was “inactive”.

For O=[N+]([O-])c1ccc(C2=Nn3c(nnc3-c3ccc(Cl)cc3)SC2)o1, the Potency [1] was > 11.4 µM, the activity change, negative = inhibition [2] was 22.7% and the Potency [3] was 0.158 µM (active). For the same compound, the activity, negative = inhibition [4] was -6.24%, the Potency [5] was > 46 µM and the Potency [6] was > 9.22 µM. The Potency [7] was “inactive”, the Potency [9] was “inactive” and the Potency [11] was 2.51 µM (active).

In the case of c1ccc(C[n+]2cccc(-c3cc4ccccc4[nH]3)c2)cc1, the Potency [1] was > 11.4 µM, the activity change, negative = inhibition [2] was 2.74% and the Potency [3] was 1.26 µM (active). The activity, negative = inhibition [4] was -0.473%, the Potency [5] was > 46 µM and the Potency [6] was > 9.22 µM. For the same compound, the Potency [7] was “inactive”, the Potency [9] was “inactive” and the Potency [10] was 1.26 µM (active).

With Nc1ccccc1S[C@@H](C[N+](=O)[O-])c1ccc2c(c1)OCO2 the Potency [1] was > 11.4 µM, the activity change, negative = inhibition [2] was 11.2% and the Potency [3] was 0.631 µM (active). For the same compound, the activity, negative = inhibition [4] was -19.6%, the Potency [5] was > 46 µM and the Potency [6] was > 9.22 µM. For the same compound, the Potency [7] was “inactive”, the Potency [8] was “inactive” and the Potency [10] was 3.98 µM (active). The Potency [11] was 1.58 µM (active).

In the case of CC1(C)N=C(N)N=C(N)N1CCCCc1ccccc1, the Potency [1] was > 11.4 µM, the activity change, negative = inhibition [2] was 7.1% and the activity change, negative = inhibition [3] was -4.3% [at 2.29 µM]. For the same compound, the activity, negative = inhibition [4] was 0.495%, the Potency [5] was > 46 µM and the Potency [6] was > 9.22 µM. The Potency [7] was “inactive”, the Potency [9] was “inactive” and the Potency [10] was 3.16 µM (active).
